According to PubChem BioAssay (NCI):
This is part of a sample that, as a whole, favours compounds with a hit. Of some 79,000 tested, about 15% had one in any assay. A number with no mark means an inactive call. The source made the active and inactive calls. Rule as the data show it: active = growth inhibition above about 70%; inactive = the rest.

assay: NCI Yeast Anticancer Drug Screen. Data for the bub3 strain (AID 167); conditions: S. cerevisiae bub3 mutant strain, at 50.0 µM (retest, dose inferred, filed as 5.0), hits give high values
How it was run: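 Readout: yeast growth inhibition, expressed relative to vehicle-only wells. The test organism is a mutant strain from a panel with lesions in DNA repair or checkpoint genes.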

For `CCN(CC)CC[n+]1ccc2c(C)c3[nH]c4ccc(O)cc4c3c(C)c2c1`, which growth inhibition is on record?
Its growth inhibition is 6%.

Which growth inhibition does the source give for `O=[n+]1c2ccc(Cl)cc2n([O-])c2ccc(Cl)cc21` here?
Its growth inhibition is 22%.

With `CCOP(=O)(OCC)C(Cc1ccccc1)N=C(c1ccccc1)c1ccccc1` (centres undefined) as the compound, how does the growth inhibition read?
The growth inhibition was -11%.

For `CC[C@@]1(O)C(=O)OCc2c1cc1n(c2=O)Cc2cc3c(N)cccc3nc2-1`, which growth inhibition is on record?
The growth inhibition was 1%.

For `COC1C=COC2(C)Oc3c(C)c(O)c4c(c3C2=O)/C(=N/C2CCC(O)OC2C)C=C(NC(=O)/C(C)=C\C(=O)C2CC2C(O)C(C)C(O)C(C)C(OC(C)=O)C1C)C4=O` (centres undefined), which growth inhibition is on record?
The growth inhibition was 7%.

For `COc1cc2c(c(OC)c1OC)-c1c(cc3c(c1OC)OCO3)CC(C)C(C)(O)C2OC(=O)c1ccccc1` (centres undefined), which growth inhibition is on record?
Its growth inhibition is 49%.

Which growth inhibition does the source give for `O=c1ssc2ncccc12` here?
The growth inhibition was 97% (active).

For `O=C1C2C(C(=O)N1c1ccc(OCc3ccccc3)cc1)C1c3ccccc3C2C2CCCCN21` (centres undefined), which growth inhibition is on record?
The growth inhibition was 47%.

For `COc1ccc(-c2cn(-c3ccc(I)cc3)c3ncnc(N)c23)cc1`, which growth inhibition is on record?
Its growth inhibition is 72% (active).

With `CCOC(=O)C(NC(=O)c1ccccc1)(N1CCN(c2cc3c(cc2F)c(=O)c(C(=O)O)cn3C2CC2)CC1)C(F)(F)F` (centres undefined) as the compound, how does the growth inhibition read?
Its growth inhibition is 3%.

For `C/C(=N\O)C1CC2C=C(C#N)C1N(Cc1ccccc1)C2` (centres undefined), which growth inhibition is on record?
The growth inhibition was 13%.

For `CC/C(=C(\c1ccccc1)c1ccc(OCCN(C)C)cc1)c1ccccc1`, which growth inhibition is on record?
The growth inhibition was 92% (active).

With `COc1ccccc1N=NC(C(=O)c1ccccc1)C(=O)c1ccccc1` as the compound, how does the growth inhibition read?
The growth inhibition was 97% (active).

For `CC(O)C(O)C(O)C(/C=N\Nc1ccccc1)=N/Nc1ccccc1` (centres undefined), which growth inhibition is on record?
The growth inhibition was 43%.
